Screening results from PubChem BioAssay.
HTT prom inh = inhibits huntingtin promoter activity | Potency, µM (top dose mostly 57.5 µM), without a hit: top-dose activity change, negative = inhibition, hits mostly inhibitors | AID 1508623 | actives 0.93% (n = 48,000) | HEK293 HTT promoter firefly luciferase reporter, 24 h; also: potency is read from the fitted curve at half-maximal effect; nearly all actives have a fitted effect of over 50% in size
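Firefly luciferase signal from promoter-reporter HEK293 cells was scaled between vehicle (0%) and zero RLU (-100%). Compounds were tested at final concentrations of up to 57.5 uM over 24 h at 37 degrees C. PTC124 at 50 uM final served as control inhibitor.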
HTT-AS act = activates huntingtin-antisense promoter activity. HEK293 HTT-AS promoter firefly luciferase reporter, 24 h; response scale: percent change from vehicle, -100% = no light. Potency, µM (top dose mostly 57.5 µM), for inactives: at the top dose activity change, positive = activation, usual class: activators. actives 0.24% (n = 48,000). AID 1508624; also: potency is read from the fitted curve at half-maximal effect; nearly all actives have a fitted effect of over 55% in size
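HEK293 Fluc reporter, 2,500 cells/well, 24 h pre-culture; cpds up to 57.5 uM final, 24 h 37 degrees C; Dual-Glo, 10 min RT; normalized vehicle = 0%, zero RLU = -100%.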
GALC G270D up = enhancers of human galactocerebrosidase G270D mutant activity in cells. P54803. 145M-Twi-hGALC-G270D cells (Twitcher mouse brain line with human GALC G270D), HMU-beta-Gal fluorescence, 48 h. AID 1159614. Potency, µM (highest dose often 57.5 µM), hits mostly activators. actives 0.1% (n = 45,000); also: potency is read from the fitted curve at half-maximal effect; 0% is about no effect; nearly all actives have a fitted effect of over 65% in size
Target sequence (P54803 whole entry G286D): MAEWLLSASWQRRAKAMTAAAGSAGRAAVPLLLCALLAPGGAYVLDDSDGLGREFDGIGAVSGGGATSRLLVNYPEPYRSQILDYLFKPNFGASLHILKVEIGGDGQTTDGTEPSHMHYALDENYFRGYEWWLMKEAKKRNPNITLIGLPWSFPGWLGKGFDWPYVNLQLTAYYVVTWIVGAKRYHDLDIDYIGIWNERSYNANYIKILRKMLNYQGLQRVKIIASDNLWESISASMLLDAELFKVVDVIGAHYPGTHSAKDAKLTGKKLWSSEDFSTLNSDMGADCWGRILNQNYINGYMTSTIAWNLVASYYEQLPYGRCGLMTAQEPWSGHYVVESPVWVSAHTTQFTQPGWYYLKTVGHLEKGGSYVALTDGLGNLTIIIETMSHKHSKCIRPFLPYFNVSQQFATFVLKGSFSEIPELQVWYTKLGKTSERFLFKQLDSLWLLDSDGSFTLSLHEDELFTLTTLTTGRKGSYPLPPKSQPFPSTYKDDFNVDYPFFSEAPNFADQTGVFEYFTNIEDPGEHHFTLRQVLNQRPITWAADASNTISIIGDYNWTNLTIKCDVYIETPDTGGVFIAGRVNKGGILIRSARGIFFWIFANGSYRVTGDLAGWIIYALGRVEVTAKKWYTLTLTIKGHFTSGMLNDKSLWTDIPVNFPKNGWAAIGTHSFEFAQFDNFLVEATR
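Fluorescence readout: HMU-β-gal cleavage by mutant GALC (0.1 mM final, citrate/phosphate pH 5.2 with 1 mg/mL taurocholate), stopped with carbonate/bicarbonate plus Triton X-100. Cells: murine Twitcher 145M-Twi expressing human G270D GALC; qHTS for activators.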
TSG101-PTAP inh = TSG101-PTAP interaction inhibition, HIV-1 budding | Fluorescence polarization, FITC-PTAP peptide/Tsg101, 20 min | Q99816 | Potency, µM (doses to about 115 µM), hits mostly inhibitors | 44,000 tested, under 10 active; also: potency is read from the fitted curve at half-maximal effect; 0% is about no effect
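FITC-labeled PTAP peptide (50 nM final) binding to Tsg101 binding domain (10 uM final) read by fluorescence polarization after 20 min at r.t. in HEPES pH 7.5 buffer. Actives by CRC class, <25 µM.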
GALK inh = inhibitors of human galactokinase (GALK); Potency, µM (titrated, usually from 57.5 µM), for inactives: at the highest dose activity, negative = inhibition, hits mostly inhibitors; P51570; 44,000 tested, under 10 active; recombinant GALK, Kinase-Glo ATP luminescence, 1 h;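 also: plate controls were full GALK reaction for no effect and reaction lacking GALK for full effect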
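Luminescent ATP-depletion readout (Kinase-Glo Plus) after 1 h room-temperature incubation of human GALK (5 nM) with galactose 100 µM and ATP 35 µM, pH 8.0 HEPES/Mg2+ buffer; compounds tested in qHTS format.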
B2AR arrestin ag = agonists recruiting beta-arrestin to human beta2-adrenergic receptor. Potency, µM (highest dose often 46.1 µM), actives largely listed as activators. 44,000 tested, under 10 active. HTLA Tango cells, beta-arrestin recruitment, luciferase luminescence, 18 h. P07550. AID 1347077;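 also: potency is read from the fitted curve at half-maximal effect; 0% = DMSO and full agonism = EC100 isoproterenol or metaproterenol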
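Ligand-induced beta-arrestin recruitment to recombinant beta2-AR is measured via a tTA-driven luciferase reporter in Tango cells after 18 hr compound exposure at 37 degrees C. Concentrations span up to 46 microM.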
Starred values were filed as active, the others as inactive; ! = not confirmed by another sample; [ ] = another dose, or the depositor's remark. Only some compounds are listed: those with a hit (about 1.4% of all), similar ones and a draw of the others. Calls follow the shape of the dose curve; as a rule, active = well fitted curve in the direction sought with a large enough effect; inconclusive = small, poorly fitted or top-dose-only effect, or another doubt; inactive = no such curve, though single readings can be large; an effect the other way counts as inactive or inconclusive.

Cc1cc(NC(=O)c2oc3c(c2C)-c2[nH]ncc2CC3)ccc1Br was read as HTT prom inh 68%, HTT-AS act 1.1µM*, GALC G270D up inactive, TSG101-PTAP inh inactive, GALK inh 3% and B2AR arrestin ag inactive.
`Cc1ccccc1NC(=O)CSc1nnc(-c2cccs2)o1` gave HTT prom inh -18%[11.5 µM], HTT-AS act 8%, GALC G270D up inactive, TSG101-PTAP inh inactive, GALK inh -5% and B2AR arrestin ag inactive.
For Cc1ccc(NC(=O)c2c(NC(=O)C(F)(F)F)sc3c2CCCCC3)cc1 the results were HTT prom inh 1.4µM*, HTT-AS act -94%, GALC G270D up inactive, TSG101-PTAP inh inactive, GALK inh 0% and B2AR arrestin ag inactive.
Screening CCc1ccc(OCC(=O)Nc2ncn[nH]2)c(Br)c1 returned HTT prom inh 54%, HTT-AS act 25µM*, GALC G270D up inactive, TSG101-PTAP inh inactive, GALK inh -2% and B2AR arrestin ag inactive.
For Cc1ccc(NC(=O)Cc2ccc(-n3c(C)nc4cccnc43)cc2)c(Cl)c1 the results were HTT prom inh 8.9µM*, HTT-AS act -41%, GALC G270D up inactive, TSG101-PTAP inh inactive, GALK inh -2% and B2AR arrestin ag inactive.
For COc1cc(OC)cc(-c2nc(-c3cccc(C)c3)no2)c1 the results were HTT prom inh 61%, HTT-AS act 11µM*, GALC G270D up inactive, TSG101-PTAP inh inactive, GALK inh 2% and B2AR arrestin ag inactive.
Screening COc1ccc(COC(=O)c2[nH]c3c(c2C)C(=O)CC(c2ccc(OC)c(OC)c2)C3)cc1 (stereo unspecified) returned HTT prom inh 10µM*, HTT-AS act -74%, GALC G270D up inactive, TSG101-PTAP inh inactive, GALK inh -9% and B2AR arrestin ag inactive.
Screening Cn1nc(-c2ccc(C(=O)Nc3ccc(OC(F)(F)F)cc3)cc2)c2ccccc2c1=O returned HTT prom inh 10µM*, HTT-AS act -47%, GALC G270D up inactive, TSG101-PTAP inh inactive, GALK inh 0% and B2AR arrestin ag inactive.
CC(C)CCNS(=O)(=O)c1ccc(N2CCCCS2(=O)=O)cc1 was read as HTT prom inh 14µM*, HTT-AS act -21%, GALC G270D up inactive, TSG101-PTAP inh inactive, GALK inh -1% and B2AR arrestin ag inactive.
O=C(O)c1cccc(-c2noc(-c3ccccc3F)n2)c1 was read as HTT prom inh 7.9µM*!, HTT-AS act 4% and GALC G270D up inactive.
For CCOc1ccc(-c2nonc2NC(=O)c2oc3cc(C)ccc3c2C)cc1OCC the results were HTT prom inh -16%, HTT-AS act -5%, GALC G270D up inactive, TSG101-PTAP inh inactive, GALK inh 0% and B2AR arrestin ag inactive.
COc1ccc(CNc2oc(-c3ccc(COc4ccccc4C)o3)nc2C#N)cc1 was read as HTT prom inh 20µM*, HTT-AS act -64%, GALC G270D up inactive, TSG101-PTAP inh inactive, GALK inh -9% and B2AR arrestin ag inactive.
For COc1ccc(CN2CCc3nc(N4CCN(c5ccc(F)cc5)CC4)ncc3C2)c(OC)c1OC the results were HTT prom inh 1.6µM*, HTT-AS act -57%, GALC G270D up inactive, TSG101-PTAP inh inactive, GALK inh 0% and B2AR arrestin ag inactive.
Screening COc1cccc2cc(-c3nc4ccc(C)cc4[nH]3)c(=O)oc12 returned HTT prom inh 63%, HTT-AS act 0.32µM*, GALC G270D up inactive, TSG101-PTAP inh inactive, GALK inh 0% and B2AR arrestin ag inactive.
Screening COc1cc(C(=O)NCc2nnnn2-c2ccc(C)c(C)c2)cc(OC)c1OC returned HTT prom inh 17%, HTT-AS act -6%, GALC G270D up inactive, TSG101-PTAP inh inactive, GALK inh 1% and B2AR arrestin ag inactive.
`CNC(=O)COc1ccc(NC(=O)c2ccc(-c3nn(C)c(=O)c4ccccc34)cc2)cc1` gave HTT prom inh -11%, HTT-AS act -13%, GALC G270D up inactive, TSG101-PTAP inh inactive, GALK inh 6% and B2AR arrestin ag inactive.
For Cc1ccc(OCc2cc(=O)n3c(-c4ccccc4)csc3n2)cc1 the results were HTT prom inh -1%, HTT-AS act -2%, GALC G270D up inactive, TSG101-PTAP inh inactive, GALK inh -2% and B2AR arrestin ag inactive.
Cc1ccccc1-c1noc(-c2ccc(N3CCOCC3)c([N+](=O)[O-])c2)n1 was read as HTT prom inh 15%, HTT-AS act inconclusive, GALC G270D up inactive, TSG101-PTAP inh inactive, GALK inh 0% and B2AR arrestin ag inactive.
Cc1ccccc1OCC(=O)Nc1ccccc1C(=O)OCc1cc(=O)n2c(C)csc2n1 was read as HTT prom inh 2.2µM*, HTT-AS act -47%, GALC G270D up inactive, TSG101-PTAP inh inactive, GALK inh -2% and B2AR arrestin ag inactive.
`COc1ccc(NC(=O)/C(C#N)=C/c2ccc(C)o2)cc1` gave HTT prom inh 49%, HTT-AS act inconclusive, GALC G270D up inactive, TSG101-PTAP inh inactive, GALK inh 0% and B2AR arrestin ag inactive.
CCOC(=O)c1ccc(NC(=O)COc2cccc3c(=O)n(C)ccc23)cc1 was read as HTT prom inh inconclusive, HTT-AS act -45%, GALC G270D up inactive, TSG101-PTAP inh inactive, GALK inh 0% and B2AR arrestin ag inactive.
COc1ccc(CNCc2c(C(=O)O)n(Cc3ccc(F)cc3)c3cc(C)ccc23)cc1OC was read as HTT prom inh -23%, HTT-AS act -30%, GALC G270D up inactive, TSG101-PTAP inh inactive, GALK inh -1% and B2AR arrestin ag inactive.
`CCCCOc1ccc(CNC(=O)Cn2ncn3c(cc4cc(F)ccc43)c2=O)cc1` gave TSG101-PTAP inh inactive, GALK inh 11% and B2AR arrestin ag inactive.
Screening CCNc1ccc(-c2nc(-c3ccco3)no2)cc1[N+](=O)[O-] returned HTT prom inh 63%, HTT-AS act 0.35µM*, GALC G270D up inactive, TSG101-PTAP inh inactive, GALK inh -2% and B2AR arrestin ag inactive.
`Cc1ccccc1NC(=O)c1c(NC(=O)C(F)(F)F)sc2c1CCCCC2` gave HTT prom inh 2µM*, HTT-AS act -96%, GALC G270D up inactive, TSG101-PTAP inh inactive, GALK inh -1% and B2AR arrestin ag inactive.
Screening COc1ccc(-c2ccc3c(N)c(C(=O)Nc4cc(F)ccc4C)sc3n2)cc1 returned HTT prom inh -21%, HTT-AS act -28%, GALC G270D up 16µM*, TSG101-PTAP inh inactive, GALK inh 2% and B2AR arrestin ag inactive.
For COc1ccccc1N1CCN(c2ncc3c(n2)CCN(Cc2ccccc2F)C3)CC1 the results were HTT prom inh -11%, HTT-AS act -14%, GALC G270D up inactive, TSG101-PTAP inh inactive, GALK inh -2% and B2AR arrestin ag inactive.
